{"source": "PubChem BioAssay (NCI)", "note": "Where “and” joins values, the source holds several entries; their conditions need not be identical. Equal entries are not always repeated. About 83,000 compounds went through this panel and 20% of them were active in at least one assay; those are over-represented in the sample as a whole.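 Cells were grown in 96-well plates and exposed to the test compound at a single concentration for 48 hours; results are reported as percent growth, with values below 10 considered active.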 Calls of active or inactive are those of the source."}
{"system": "KM12 colon", "assay": "NCI-60 one-dose screen, 48 h (100 = growth as untreated, 0 = no growth, -100 = all killed)", "conditions": "10 µM unless noted"}
{"compound": "CN(C)C(=O)c1cc2cnc(Nc3ccc(-c4csc5c(=S)cc(N6CCOCC6)oc45)cc3)nc2n1C1CCCC1", "growth": "6.53% (active)"}
{"compound": "CN1CCN(c2ccc(/C=C/C(=O)c3ccc(O)cc3)cc2)CC1", "growth": "101% (inactive)"}
{"compound": "CCCCC(NC(=O)CN1C(=O)/C(=C/C(C)=C/c2ccccc2)SC1=S)C(=O)O", "note": "(stereo unspecified)", "growth": "102% (inactive)"}
{"compound": "COc1ccc(-c2nc(Cl)c3c(C)nn(-c4ccc(F)cc4)c3n2)cc1", "growth": "104% (inactive)"}
{"compound": "CCCCn1c(C(=O)c2c[nH]c3ccccc23)n[nH]c1=S", "growth": "92.2% (inactive)"}
{"compound": "COc1ccc(/C=C2\\COc3ccc(O)c(O)c3C2=O)c(OC)c1OC", "growth": "33.5% (inactive)"}
{"compound": "C=C(CN1CC=CCC1)[C@@H]1CC[C@]2(COC(C)=O)CC[C@]3(C)[C@H](CC[C@@H]4[C@@]5(C)CC[C@H](O)C(C)(C)[C@@H]5CC[C@]43C)[C@@H]12", "growth": "106% (inactive)"}
{"compound": "O=[N+]([O-])c1ccc(S(=O)Cc2ccccc2)c([N+](=O)[O-])c1", "note": "(stereo unspecified)", "growth": "77.1% (inactive) and 101% (inactive)"}
{"compound": "O=C(Cn1cc(CN2CCN(c3ccnc4cc(Cl)ccc34)CC2)nn1)Nc1cccc([N+](=O)[O-])c1", "growth": "85.4% (inactive)"}
{"compound": "Nc1n[nH]c2cccc(C#Cc3cccc(NC(=O)c4ccc(N5CCOCC5)c(C(F)(F)F)c4)c3)c12", "growth": "21.4% (inactive)"}
{"compound": "COC1=CC(=O)C(OC)=C(O)C1=O", "growth": "102% (inactive)"}
{"compound": "CONC1=Nc2cc(NC(N)=NCc3ccccc3)c(N(C)C3CCCCC3)cc2OC1", "growth": "61.5% (inactive)"}
{"compound": "Cc1ccc(NC(=O)c2ccc(CN3CCN(C)CC3)cc2)cc1Nc1nccc(-c2cccnc2)n1", "growth": "107% (inactive) and 69% (inactive)"}
{"compound": "Fc1ccc(NC(c2ccc(F)cc2)C2CCN(CCCCc3ccccc3)CC2)cc1", "note": "(stereo unspecified)", "growth": "29.9% (inactive)"}
{"compound": "COc1ccc2c(O)c(/C=C3\\N=Nc4nc(C)ccc43)oc2c1CC1CCNCC1", "growth": "38.2% (inactive)"}
{"compound": "COc1ccc(C(=O)N/N=C/c2ccc(O)cc2O)cc1Nc1ccnc(C(F)(F)F)c1", "growth": "69.4% (inactive)"}
{"compound": "COc1ccc(-c2cc(-c3cc(OC)c(OC)c(OC)c3)c(C#N)c(=O)n2CCCCC(=O)O)cc1", "growth": "94.6% (inactive)"}
{"compound": "COc1cc(-c2[nH]ncc2Nc2ccc(Cl)cc2)cc(OC)c1OC", "growth": "63.5% (inactive)"}
{"compound": "Nc1ccc(S(=O)(=O)c2ccc(N)cc2)cc1", "growth": "106% (inactive) and 109% (inactive)"}
{"compound": "C/C(=C(\\c1ccc(OCCN2CCOCC2)cc1)c1ccc(OC(=O)C2CCCCC2)cc1)c1ccc(Cl)cc1", "growth": "98.8% (inactive)"}
{"compound": "CCN(CC)CCOc1ccc(/C(=C(\\Cl)c2ccccc2)c2ccccc2)cc1", "growth": "21.8% (inactive) and 75.9% (inactive)"}
{"compound": "CSc1nnc(-c2cc3c([nH]c4ccccc43)c(-c3cccc(O)c3)n2)n1-c1ccc(C)cc1", "growth": "26.3% (inactive)"}
{"compound": "COc1ccc(/C(C)=C(\\c2ccc(OCCN3CCCCCC3)cc2)c2ccc(OC(=O)C3CCCCC3)cc2)cc1", "growth": "-54.1% (active)"}
{"compound": "N=C1/C(=C2\\NC3C=CC=CC3S2)C(c2ccc(Cl)cc2)C2C(=O)N(c3ccccc3)C(=S)N12", "note": "(stereo unspecified)", "growth": "108% (inactive)"}
{"compound": "Nc1nc(Nc2cccnc2)sc1C(=O)c1ccccc1F", "growth": "5.5% (active)"}
{"compound": "COCCOc1cc2ncnc(N3CCN(S(=O)(=O)c4ccccc4Cl)CC3)c2cc1OCCOC", "growth": "69.7% (inactive)"}
{"compound": "O=C1/C(=C/c2ccc(F)c(F)c2)CN(C(=O)C(Cl)Cl)C/C1=C\\c1ccc(F)c(F)c1", "growth": "-89.2% (active)"}
{"compound": "O=C([C@H]1C[C@H]1c1ccc(S(F)(F)(F)(F)F)cc1)N1CCN(c2cc(Cl)ccc2C(F)(F)F)CC1", "growth": "82.5% (inactive)"}
{"compound": "O=C(NNc1ccccc1)c1ncc[nH]1", "growth": "29.5% (inactive)"}
{"compound": "COc1cccc(C2C(C#N)=C(N)Oc3cc(OCCCCCC[P+](c4ccccc4)(c4ccccc4)c4ccccc4)ccc32)c1", "note": "(stereo unspecified)", "growth": "-77% (active)"}
{"compound": "CCOC(=O)N(O)c1ccc(/C=C/c2ccccc2)cc1", "growth": "78.5% (inactive) and 64.9% (inactive)"}
{"compound": "CN(C)CCN1C(=O)c2c(c3c4ccccc4n4c3c3c2c2ccccc2n3C2CC(O)C(O)C4(C)O2)C1=O", "note": "(stereo unspecified)", "growth": "34.2% (inactive)"}
{"compound": "O=C(CCCOc1ccc(Br)cc1)Nc1ncc(Cc2ccc(F)cc2)s1", "growth": "36.2% (inactive)"}
{"compound": "COc1cc(NC2CCCCC2O)c2nc(-c3ccc(Cl)cc3)ccc2c1", "note": "(stereo unspecified)", "growth": "54.9% (inactive) and 68.3% (inactive)"}
{"compound": "O=C(O)C1C2CCC1C(O)C2", "note": "(stereo unspecified)", "growth": "107% (inactive) and 98.7% (inactive)"}
{"compound": "Nc1nc(Nc2ccc(F)cc2)nn1C(=O)c1cc(Cl)ccc1Cl", "growth": "51.4% (inactive)"}
